Source: publication PMC12136788
In all, about 24,000 sequences were measured (“enrichment r”: median about 0.99, highest 2% from about 3.7 on). Only a selection was taken, and the highest values are over-represented in it overall.

T1: UNK ZnF1-3 (human, UniProt Q9C0B0 31-174)
T1 sequence: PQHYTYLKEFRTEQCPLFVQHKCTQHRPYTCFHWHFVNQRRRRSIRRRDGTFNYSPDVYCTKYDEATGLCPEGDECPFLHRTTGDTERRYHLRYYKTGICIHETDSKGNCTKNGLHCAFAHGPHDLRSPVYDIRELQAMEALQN

B1: chr15:63448706:63448707:-_ENSG00000185088_ENST00000411926|hu_hu|FALSE|FALSE (ssRNA)
RNA: GGGAGUUCUACAGUCCGACGAUCUGAUCUUGUAGCAACCUGGACAUUUUACAUCCAUAAAGUAAGAAUUUGGACUUUGUACUAGGCGUUUCUUUUUAUGUUUUUUCUUUUCCUCUUCCAAGGACGGAUGUAGUAAAUCUCUAGCAACAGAGGAUUGAGCAUCA
B2: chr15:51674161:51674162:-_ENSMUSG00000022312_ENSMUST00000022925|mus_mus|motif|central (ssRNA)
RNA: GGGAGUUCUACAGUCCGACGAUCCUGAACAACCUCAGUGCCUUGUCCUUCUUCUUGAUAAUGUUUGAUUAUCUUUAAUACGGCCAGGCCGUCGAUCUGCACCUGCUUCACGGCCGAAUCUCCGGAGCCGCCUUUGCCUUUGCCCAACAGAGGAUUGAGCAUCA
B3: 109540647_109541272_703_CDS_ENSG00000076248_ENST00000242576|human|control|control (ssRNA)
RNA: GGGAGUUCUACAGUCCGACGAUCACGAACCGUGAGGACAGCGUUGAGAAGGAGAACACCUUGCUUGGCCCACCCAGAUAAAUCUCCAUGGCCAGGAUGAACAAAAUCCUCUAUGUCUGUAGACAACUCUUUAUAAAUGUUCUCCAACAGAGGAUUGAGCAUCA
B4: chr20:52835626:52835627:+_ENSG00000101132_ENST00000441080|hu_mus|FALSE|FALSE (ssRNA)
RNA: GGGAGUUCUACAGUCCGACGAUCUGCCUCGAGGUUUAUGUUGCUGCCAAAUUUCGCGUAUAGCUGCACCUUCAGGUCGGCUAACACCCGCUGGAUGGACGCCACUCUGGACUCUAAGGCAUCAAUCUCUUCUUGCAAAGUUUUCAACAGAGGAUUGAGCAUCA
B5: chr1:39494447:39494448:+_ENSG00000168653_ENST00000372967|hu_mus|hu_hu_hu_mus_False|48_48 (ssRNA)
RNA: GGGAGUUCUACAGUCCGACGAUCGCACCGAGCGGCGUUCUUAUAGGGCUGUUCUGCGCUUAGGAACAUAAAGUGCCGGUCCAGGCUAAGGCCGAACUUUUUCUGUAUGUCAAGGAAAGGCAUGGCUCUGCAGUGCCCUUGUCACAACAGAGGAUUGAGCAUCA
B6: chr2:131829505:131829506:-_ENSG00000152102_ENST00000409185|hu_mus|FALSE|FALSE (ssRNA)
RNA: GGGAGUUCUACAGUCCGACGAUCCGCUCCAGGGUACAUGUUAGGAGAAUAGGCAGGUGCUGCUGCAUAGCCCACAGGAAAACCAGCUGGAUAUCCAAUUCCUUUGGCAUUUGCAUAGGGAACGCCAGAAGACCCAGGGCUAUACAACAGAGGAUUGAGCAUCA

Target: T1, UNK ZnF1-3
Assay: nsRBNS (natural sequence RNA bind-n-seq); RBNS binding buffer (assumed for nsRBNS): 25 mM Tris pH 7.5, 150 mM KCl, 3 mM MgCl2, 0.01% Triton X-100, 500 ug/ml BSA, 20 U/ml SUPERase-In, 4 C; UNK is unkempt and MSI1 is Musashi-1; names of the RNAs are library labels; protein concentration not given here; high values mean tight binding

| Binder | binding signal [enrichment R] |
| --- | --- |
| B1 | 0.655 |
| B2 | 0.51 |
| B3 | 1.34 |
| B4 | 0.762 |
| B5 | 0.888 |
| B6 | 0.945 |
